Reference: PubChem BioAssay (Tox21)
Records with an inconclusive call do not appear. A call without a number means that no potency is given here. A number with no mark means an inactive call. The source made the active and inactive calls. Calls come from the whole dose curve; as a rule, active = well fitted cell-killing curve with a large enough effect in the repeat runs; inconclusive = weak or mixed curves, or effect the other way; inactive = flat fitted curve, though single readings scatter.

Test: qHTS assay to identify small molecule agonists of the androgen receptor (AR) signaling pathway in the presence of an antagonist - cell viability counter screen (AID 1259379); note: nearly all actives have a fitted effect of over 25% in size
Details: MDA-kb2 viability, CellTiter-Fluor, 16 h; series mostly up to 92.4 µM
Text: National Center for Advancing Translational Sciences [NCATS]
NIH Chemical Genomics Center [NCGC]
U.S. Environmental Protection Agency [EPA]
National Institutes of Environmental Health Sciences [NIEHS]
National Toxicology Program [NTP]
U.S. Food and Drug Administration [FDA]
Androgen receptor (AR) is an important member of nuclear receptor family. Its signaling plays a critical role in AR-dependent prostate cancer and other androgen related diseases. Considerable attention has been given in the past decades to develop methods to study and screen for the environmental chemicals that have the potential to interfere with metabolic homeostasis, reproduction, developmental and behavioral functions. Therefore AR binding assay for screening against androgen agonists and antagonists can be used to identify potential endocrine disruptors.
MDA-kb2 cells (from ATCC, deposited by Wilson et al.) are human breast carcinoma cells that were stably transfected with a luciferase reporter gene under control of the MMTV promoter that contains response elements for both androgen receptor (AR) and glucocorticoid receptor (GR). This particular screening for measuring luciferase reporter gene activity using MDA-kb2 cells against Tox21 10K library compounds is a confirmation study on agonist mode screening in the presence of AR-antagonist compound (Nilutamide) at 3.0uM final concentration. The cytotoxicity of the compounds was tested in parallel by measuring the cell viability using CellTiter-Fluor assay system (Promega, Madison, WI) in the same wells.
Tox21 Assay Protocol Summary:
MDA-kb2 cells (cells cultured without CO2) were dispensed at 3,000 cells/well in 4uL of culture medium into white wall/solid-bottom 1536-well plates (Corning Life Sciences, Corning, NY) using a Multidrop Combi (Thermo Fisher Scientific Inc., Waltham, MA) dispenser. The assay plates were incubated at 37C and 0% CO2 for 5hr. One uL of 3.0uM (final concentration) Nilutamide or assay buffer was added using two separate tips of Flying Reagent Dispenser (FRD, Aurora Discovery, San Diego, CA). Then 23nL of compounds dissolved in DMSO at 15 concentrations and positive controls were transferred to the assay plates using a Pintool station (Wako, San Diego, CA). The assay plates were incubated at 37C and 0% CO2 for 16 hr. After 15hr incubation at 37C, 1uL/well CellTiter-Fluor reagent (Promega Corporation) was added to each well of the assay plates using FRD. After 1hr incubation at 37C and 0% CO2, the fluorescence signal was measured using a ViewLux plate reader (PerkinElmer, Shelton, CT).
Potency is the fitted concentration of half-maximal effect.

| Compound | Potency | activity change, negative = cytotoxicity |
| --- | --- | --- |
| CCCCCCOC(=O)CCCCCCCC(=O)OCCCCCC | inactive | – |
| Cc1nc2ccccc2s1 | inactive | – |
| O=C(OCCOCCO)c1ccccc1Nc1cccc(C(F)(F)F)c1 | inactive | – |
| O=C(CCCCCCC(=O)Nc1ccccc1)NO | inactive | – |
| NC(=O)N(O)[C@@H]1COc2cc(OCc3ccccc3)ccc21 | inactive | – |
| Cn1c(=O)c2c(ncn2CC(=O)O)n(C)c1=O | inactive | – |
| CC(C)CCCCCOC(=O)CCCCC(=O)OCCCCCC(C)C | inactive | – |
| Cc1cc2nc3ccc(=[N+](C)C)cc-3sc2cc1N | 3.76 µM (active) | – |
| Cc1ccc(Nc2nccc(N(C)c3ccc4c(C)n(C)nc4c3)n2)cc1S(N)(=O)=O | inactive | – |
| CCOC(=O)N1CCC(n2c(=O)[nH]c3cc(Cl)ccc32)CC1 | 29.8 µM (active) | – |
| Cc1ccc(S)cc1 | inactive | – |
| ON(Cc1ccccc1)Cc1ccccc1 | inactive | – |
| CCCOc1ccc(S(=O)(=O)N2CCN(CC)CC2)cc1-c1nc2c(CC)n(Cc3ccccn3)nc2c(=O)[nH]1 | inactive | – |
| C=CCOC(=O)/C=C\C(=O)OCC=C | inactive | – |
| O=[N+]([O-])c1cccc(S(=O)(=O)NCCNS(=O)(=O)c2cccc([N+](=O)[O-])c2)c1 | inactive | – |
| c1ccc(COCc2ccccc2)cc1 | inactive | – |
| N#C[C@@H]1C[C@@H]2C[C@@H]2N1C(=O)[C@@H](N)C12CC3CC(CC(O)(C3)C1)C2 | inactive | – |
| CN(C)C(=O)Nc1ccc(Oc2ccc(Cl)cc2)cc1 | 54.5 µM (active) | – |
| OC/C(Br)=C(\Br)CO | inactive | – |
| Cc1nccn1-c1ccc(Sc2cccc(C3(C(N)=O)CCOCC3)c2)cc1 | 8.63 µM (active) | – |

| Compound | Potency | activity change, negative = cytotoxicity |
| --- | --- | --- |
| CCCCCCCCCCCC[N+](C)(C)CC(=O)[O-] | inactive | – |
| Cc1oncc1C(=O)Nc1ccc(C(F)(F)F)cc1 | inactive | – |
| Oc1ccc(Nc2ccccc2)cc1 | inactive | – |
| C/C=C/C=C/CCCCCCCO | inactive | – |
| Nc1ccc(C(=O)OCCCOC(=O)c2ccc(N)cc2)cc1 | inactive | – |
| C=CC(C)(O)CCCC(C)CCCC(C)CCCC(C)C (stereo not given) | inactive | – |
| CC(C)C(=O)O | inactive | – |
| CC1CN(c2cc3c(cc2F)c(=O)c(C(=O)O)cn3-c2ccc(F)cc2F)CCN1 (stereo not given) | – | 0.826% [at 8.39 µM] |
| CC1=CC(O)CC(C)(C)C1 (stereo not given) | inactive | – |
| O=C(N[C@@H](c1ccccc1)[C@@H]1CCCCN1)c1cccc(C(F)(F)F)c1Cl | 17.2 µM (active) | – |
| CC(C)(C)C(=O)O | inactive | – |
| CCCCC/C(=C\c1ccccc1)CO | inactive | – |
| O=S(=O)(c1ccccc1)c1ccc(Cl)cc1 | inactive | – |
| CC(C)C(OC(=O)c1ccccc1)C(C)(C)COC(=O)c1ccccc1 (stereo not given) | inactive | – |
| NC(=O)Nc1ccc(Cl)cc1 | inactive | – |
| CCCOC(=O)c1ccc(N)cc1 | inactive | – |
| CCCCCCCCSCCO | inactive | – |
| Cc1c(C(=O)NN2CCCCC2)nn(-c2ccc(Cl)cc2Cl)c1-c1ccc(Cl)cc1 | inactive | – |
| N#C/C(=C1\SCC(c2ccccc2Cl)S1)n1ccnc1 (stereo not given) | inactive | – |
| CCCOCCOCCO | inactive | – |
